PABP FP inh: PABP poly(A) RNA binding inhibitors, primary screen, biochemical, fluorescence polarization, uHTS | Polyadenylate-binding protein 1 (Homo sapiens), P11940 | calls only at 35 µM | 1% of 290,000 active | AID 2014, 2009;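 note: calls also rest on retests at 20 µM and on dose response follow-up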
eIF4H inh: human eIF4H binding inhibitors, primary screen, translation initiation inhibitor project, biochemical, uHTS, fluorescence polarization; Eukaryotic translation initiation factor 4H (Homo sapiens), Q15056; eIF4H fluorescence polarization binding assay; inhibition, % at 35 µM; 0.94% of 290,000 active;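 note: calls also rest on retests at 20 µM and on dose response follow-up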
AI-2 QS modul: Vibrio harveyi AI-2 quorum sensing modulators, primary screen, JMH597 strain, luminescence/OD600 ratio; 0.4% of 300,000 active; Vibrio harveyi JMH597 AI-2 luminescence/OD600 ratio, 9 h; hits give low values; strain lacks LuxN and CqsS sensors; 0 = neutral-control median; AID 2094, 2009; activity change, % at 7.5 µM; in the data active = activity change below about -75%, passing the limit was not always enough; inconclusive = no clear call, values can overlap the other calls;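 note: luminescence divided by OD600 gain over 9 h not by final OD600 alone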
PHOSPHO1 block: PubChem AID 1565 | Phosphoethanolamine/phosphocholine phosphatase (Homo sapiens), Q8TCT1 | 1.1% of 290,000 active | inhibition, % at 13.3 µM | recombinant PHOSPHO1, absorbance phosphatase assay; in the data active = inhibition above about 60%
MLLE-PAM2 inh: inhibitors of PABP1 MLLE–PAM2 peptide binding, primary screen, biochemical, fluorescence polarization, FITC-PAM2, GST-MLLE; inhibition, % at 20 µM; 0.36% of 360,000 active; AID 588489, 2011; in the data active = inhibition above about 35%, passing the limit was not always enough;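 note: plate controls were DMSO wells with GST-MLLE for no effect and wells lacking GST-MLLE protein for full effect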
ABCB6 inh 2: ABCB6 transporter inhibitors, primary screen, K562-ABCB6 cells, flow cytometry, MLPCN library; K562-ABCB6 porphyrin accumulation, 1 h; hits give low values; fluorescence ratio to DMSO, % at 10 µM; 0.19% of 360,000 active; AID 602162, 2011;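 active = fluorescence ratio to DMSO below 75%, the collection mean minus 3 SD; inconclusive = too few cells collected in the well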;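 note: signal is porphyrin accumulated inside mitochondria; 100% equals median channel fluorescence of DMSO control wells; lower ratio means ABCB6 inhibition with less porphyrin fluorescence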
* marks the source's active call; other numbers are inactive results; i = inactive; u = inconclusive; x = not tested or not shown; + = active, no number. Rows were chosen to be rich in hits. Some 2.6% of all compounds tested hit in one or more screens of this group. Unless noted, the rule behind the calls is not given here.

SMILES	PABP FP inh	eIF4H inh	AI-2 QS modul	PHOSPHO1 block	MLLE-PAM2 inh	ABCB6 inh 2
Cc1ccc(-c2cc(-c3ccccc3)c3c(N)c(S(C)(=O)=O)sc3n2)cc1	+	105*	6	82*	8	102
Cc1ccc(C(=O)NCCOc2ccc(Cl)cc2)cc1	i	-2	u	26	5	93
COc1ccc2c(c1)Cc1cc(NC(=O)c3ccccc3-c3ccccc3C(=O)O)ccc1-2	x	x	x	x	9	95
O=C(CSc1ncnc2c(-c3ccc(Cl)cc3)nsc12)c1ccccc1	i	-4	41	73*	7	98
Cc1cccnc1C(NC(=O)C1CCN(CCCOc2ccccc2)CC1)c1ccc(F)cc1 (stereo not given)	x	x	x	x	-4	92
O=C(NC(c1ccc(Cl)cc1)c1cnccn1)C1CCN(CCCc2ccccc2)CC1 (stereo not given)	x	x	x	x	3	103
COc1cccc(NC(=S)NNC(=O)Cn2nc(C(F)(F)F)cc2C)c1	i	0	4	1	28	99
CCCCc1c(-c2ccccc2F)ncn1CCc1ccccc1OC	x	x	x	x	x	126
COc1ccc(CCNC(=O)CSc2nnc(-c3ccco3)c(-c3ccco3)n2)cc1OC	+	84*	11	0	x	x
CCCc1cc(=O)oc2cc(OCC(=O)NC(Cc3c[nH]c4ccc(O)cc34)C(=O)O)c(Cl)cc12 (stereo not given)	+	52*	14	3	-13	104
COc1ccc(-c2nc3c(Cl)cc(C(F)(F)F)cn3c2Cc2cccc(F)c2)cc1OC	x	x	x	x	2	96
Clc1ccc(Sc2oc(/C=N/n3cnnc3)cc2Br)cc1	i	4	29	84*	-119	101
O=C1CCCC(O)=C1N=Nc1ccc2c(c1)OCO2	i	-5	17	24	-48	107
Cn1c(-c2sccc2OCc2ccccc2)n[nH]c1=S	i	0	21	99*	11	99
CCOC(=O)[C@]12CCC=C1N(Cc1ccco1)C(=O)[C@H](CC(=O)NCCCN1CCCC1=O)C2	x	x	x	x	x	99
O=C(/C=C/c1ccc2c(c1)OCO2)NCCS(=O)(=O)N1CCN(c2ccccc2)CC1	x	x	x	x	3	98
CCOC(=O)c1ccc2c(c1)C1C=CCC1C(C(=O)O)N2 (stereo not given)	+	92*	x	7	x	x
CN1C(=O)[C@H]2[C@@H](c3ccc(C(F)(F)F)cc3)N[C@]3(CCCN(Cc4ccc(Cl)cc4)C3=O)[C@H]2C1=O	x	x	x	x	3	97
CC(=O)Nc1ccc2c(CSc3nnc(N)s3)cc(=O)oc2c1	i	-17	6	69*	-7	89
Cc1ccccc1S(=O)(=O)NC(=O)C1(C)CCN1C(=O)c1ccccc1CCc1ccccc1 (stereo not given)	x	x	x	x	-6	98
CCOC(=O)N1CCN(C(=O)CSc2nnc(Cc3cccn3C)n2CCc2ccccc2)CC1	i	9	18	62*	-37	97
CC1(C(=O)NS(=O)(=O)c2cccc(C#N)c2)CCN1C(=O)Cc1cc(F)ccc1F (stereo not given)	x	x	x	x	-7	102
O=S1(=O)N[C@H](Cc2ccccc2)COc2cccc(N3CCSCC3)c21	x	x	x	x	x	97
O=C(c1ccc2nc(Cc3cccc(Cl)c3)oc2c1)N1CCOCC1	i	6	43	18	7	97
COc1nc2ccccc2cc1-c1noc(-c2cccnc2)n1	i	4	x	14	x	x
SMILES	PABP FP inh	eIF4H inh	AI-2 QS modul	PHOSPHO1 block	MLLE-PAM2 inh	ABCB6 inh 2
COc1cc(OC)nc(C(NC(=O)C2CCN(Cc3c[nH]c4ccccc34)CC2)c2ccc(Cl)cc2)n1 (stereo not given)	x	x	x	x	9	94
O=C(N/N=C/c1ccco1)c1cc(-c2cccs2)[nH]n1	+	60*	12	-1	-3	103
Cc1ccsc1/C=C/C1=Cc2c(sc(NC(=O)CSc3n[nH]c(N)n3)c2C#N)C(C)(C)C1	u	u	24	80*	-4	102
Cc1cc(=O)[nH]c2ccc(S(=O)(=O)N3CCOCC3)cc12	i	-1	-6	73*	5	99
Cc1ccc(C)c(-n2c(-c3csc(C)c3)n[nH]c2=S)c1	i	-5	-6	97*	12	109
COc1ccc(C(O)c2ncc(-c3ccccc3Cl)[nH]2)cc1F (stereo not given)	x	x	x	x	-9	102
CCOC(=O)c1cnc(SCC(=O)c2ccccc2)nc1N	i	-5	33	102*	24	98
CCCCOCCCNC(=O)C[C@@H]1C[C@@]2(C(=O)OCC)CCC=C2N(Cc2ccccc2)C1=O	x	x	x	x	x	96
COc1ccccc1N(CC(=O)Nc1ccc2c(c1)OCO2)S(=O)(=O)c1ccccc1	i	4	6	92*	-123	98
CCn1c(C)nc2cc(C(N)=O)ccc21	+	99*	8	30	-3	96
Cc1ccnc(NC(=O)CNC(=O)c2ccc(Br)o2)c1	x	x	-85*	x	6	94
O=C1/C(=C/C=C/c2ccco2)SC(=S)N1NS(=O)(=O)c1ccccc1	+	89*	x	-21	-2	100
Nc1ccc2[nH]ncc2c1	+	57*	22	-9	4	92
COC(=O)c1ccc(OC(=O)c2ccc(OC)cc2)c(OC)c1	+	53*	13	37	16	98
O=C(CCc1ccccc1)Nc1ccc2c(c1)OCO2	i	75	-69	x	-14	102
Cc1cc(NC(=O)c2cc(S(=O)(=O)N3CCCCC3)ccc2C)no1	x	x	x	x	5	107
O=C(O)c1cc(-c2ccc(/C=C3\NC(=O)N(c4ccc(Cl)cc4)C3=O)o2)ccc1Cl	+	85*	-13	-22	-15	103
CC(C)N(C)c1ncnc2c1ncn2[C@H]1CN(Cc2ccc(Cl)cc2)C[C@@H](CO)O1	x	x	x	x	4	100
Cc1sc2nc(N)sc2c1C	i	3	x	90*	19	96
COc1ccc(C(=O)Nc2ccc(C3CC3(Cl)Cl)cc2)cc1 (stereo not given)	i	8	13	71*	9	98
Cc1ccc(-c2cc(C(=O)Nc3ccc(S(=O)(=O)Nc4nccs4)cc3)c3ccccc3n2)c(C)c1	+	60*	43	-31	22	85
